Screening data from PubChem.
KB-3-1 cytotox – qHTS assay for MDR1-selective chemotherapeutics: Primary screen using the parental adenocarcinoma cell KB-3-1; AID 1347075, 2019; KB-3-1 viability, CellTiter-Glo ATP luminescence, 72 h; actives 1.4% (n = 400,000); Potency, µM (highest dose often 46.1 µM), actives largely listed as cytotoxic; note: % is set by controls: 0 for no effect and ±100 for the full control effect; nearly all actives have a fitted effect of over 60% in size
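KB-3-1 cells, DMEM (no phenol red) + 10% FBS; compound by pin transfer, 72 h, 37 °C. Readout: CellTiter-Glo luminescence after 10 min. Data normalized, curve-fitted.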
HT1080 IDH1KD tx – qHTS for induction of synthetic lethality in tumor cells producing 2HG: qHTS for the HT-1080-IDH1KD cell line. HT-1080 IDH1 knockdown viability, ATP luminescence, 48 h. Potency, µM (doses to about 46.1 µM), for the others: at the highest dose activity, negative = toxicity, actives largely listed as cytotoxic. actives 2% (n = 360,000). AID 686971, 2013;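 note: 0% = DMSO wells and -100% = cell-free medium wells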
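Luminescent ATP read-out (CellTiter-Glo, 10 min at room temperature) after 48 h compound exposure at 37 °C gave viability of IDH1-knockdown HT-1080 cells. Activity was normalised to DMSO and cell-free wells, then fitted as concentration-response curves.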
MCF10A rerep – A quantitative high throughput screen for small molecules that induce DNA re-replication in MCF 10a normal breast cells; Potency, µM (highest dose often 46.1 µM), without a hit: at the top dose activity, positive = re-replication, most hits filed as activators; AID 624296, 2012; actives 2.9% (n = 350,000); MCF 10A DNA re-replication, Hoechst nuclear intensity, 48 h; note: % of control where 0% means no effect; nearly all actives have a fitted effect of over 50% in size
KB-V1 MDR tox – qHTS assay for MDR1-selective chemotherapeutics: Primary screen using the drug-selected MDR subline cells KB-V1. KB-V1 MDR cells viability, CellTiter-Glo, 72 h. AID 1347076, 2019. actives 3.4% (n = 400,000). Potency, µM (top dose mostly 46.1 µM), most hits filed as cytotoxic; note: % is set by controls: 0 for no effect and ±100 for the full control effect; nearly all actives have a fitted effect of over 60% in size
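Drug-selected KB-V1 cells, grown in DMEM lacking phenol red with 10% FBS, receive compound titrations; after three days at 37 degrees C, surviving cell ATP is quantified by CellTiter-Glo luminescence and responses normalized and curve-fitted.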
HT1080-NT tox – qHTS for induction of synthetic lethality in tumor cells producing 2HG: qHTS for the HT-1080-NT fibrosarcoma cell line; HT-1080-NT fibrosarcoma viability, CellTiter-Glo ATP luminescence, 48 h; Potency, µM (titrated, usually from 46.1 µM), for the others: at the highest dose activity, negative = less viability, actives largely listed as cytotoxic; actives 1.6% (n = 360,000); AID 686970, 2013;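 note: NT is the 2HG producing partner of a matched IDH1 knockdown line; 0% = DMSO-treated cells and -100% = media-only wells without cells; nearly all actives have a fitted effect of over 55% in size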
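Fibrosarcoma NT cells, 750 per well in 5% FBS RPMI, were exposed to compound for 48 hours. Viability: CellTiter-Glo luminescence.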
SW480 rerep – A quantitative high throughput screen for small molecules that induce DNA re-replication in SW480 colon adenocarcinoma cells; SW480 DNA re-replication, Hoechst DNA content imaging, 48 h; Potency, µM (top dose mostly 46.1 µM), for the others: at the top dose re-replication activation, most hits filed as activators; actives 1.8% (n = 340,000); AID 624297, 2012; note: % of control where 0% means no effect; nearly all actives have a fitted effect of over 55% in size
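Compounds, transferred as 23 nL by pin tool, were incubated with cells for 48 hr; DNA content per nucleus was then quantified by Hoechst staining and fluorescence plate imaging.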
The depositor's hits bear a star; i = inactive; ? = inconclusive; nt = not tested or not shown; [ ] = another dose, or the depositor's remark. A selection: hits, their analogues and other compounds. The true share with any hit is near 7.9%. Calls come from the whole dose curve; as a rule, active = well fitted curve in the direction sought with a large enough effect; inconclusive = small, poorly fitted or top-dose-only effect, or another doubt; inactive = no such curve, though single readings can be large; an effect the other way counts as inactive or inconclusive. Potency is the fitted concentration of half-maximal effect.

SMILES	KB-3-1 cytotox	HT1080 IDH1KD tx	MCF10A rerep	KB-V1 MDR tox	HT1080-NT tox	SW480 rerep
CCOC(=O)c1[nH]c(C)c(C(=O)Nc2ccccc2F)c1C	2.3µM*	?	7.3µM*	3.7µM*	?	8.2µM*
Cc1cc(C)cc(-n2ncc3c2CCCC3NC(=O)CN2CCCC2=O)c1 (stereo not given)	?	-2%	8%	i	4%	-8%
CCCCCn1c(CN2CCN(c3cccc(Cl)c3)CC2)nc2c1c(=O)[nH]c(=O)n2C	23µM*	?	12%	?	?	?
COC(=O)c1ccccc1N/C=C1\CCc2c(c(C)nn2-c2ccccn2)C1=O	i	0%	8.2µM*	i	-2%	1%
CCOC(=O)c1ccc(CC2S/C(=C(\C#N)C(C)=O)NC2=O)cc1 (stereo not given)	?	?	?	i	-1%	-2%
CCN(CCn1cccn1)Cc1nc(-c2ccccc2)no1	i	-5%	-1%	23µM*	0%	-2%
CN(C)c1ccc(CNC(=O)C2Cc3c(-c4cccc(C(N)=O)c4)ccnc3O2)cc1 (stereo not given)	i	?	nt	i	?	nt
O=C1NC(c2cccc3ccccc23)Nc2ccccc21 (stereo not given)	0.41µM*	0.73µM*	0.92µM*	0.65µM*	1.3µM*	?
N=C1S/C(=C\c2ccc(-c3cccc(Cl)c3)o2)C(=O)N1c1nccs1	7.3µM*	?	?	?	-20%	?
Cc1ccccc1-c1nnc2c3ccccc3c(C)nn12	?	6%	1%	7.3µM*	9%	-7%
CN(C)CC1CCC/C(=C\c2ccc(OC(=O)/C=C/c3ccc(Cl)c(Cl)c3)cc2)C1=O (stereo not given)	?	-2%	-4%	?	2%	5%
CC1CCC2(CC1)NC(=O)N(CC(=O)NCCc1ccc(F)cc1)C2=O (stereo not given)	i	-1%	13%	?	10%	5%
CCCCOc1ccc(CC(N)=O)cc1	nt	19%	nt	nt	16%	nt
CC(C)(C)N1C(=O)[C@H]2[C@@H](c3ccc(Br)cc3)N3C(=O)N(c4ccc(Br)cc4)C(=O)[C@@]3(Cc3ccccc3)[C@H]2C1=O	i	-4%	-68%	i	0%	-13%[9.22 µM]
COc1cc(NC2=Nc3cccc4cccc2c34)cc(OC)c1OC	i	?	?	2.6µM*	?	?
Cc1noc(C)c1COC(=O)COc1cccc2c1OC(C)(C)C2	i	13%	-2%	i	4%	-6%
Cn1c(=O)c(/C=C/c2ccc(F)cc2)nc2ccccc21	?	-15%	?	?	-6%	12µM*
Cc1cc(C)c(NC(=O)CCCN2CCOCC2)c(C)c1	i	4%	2%	i	7%	-8%
COc1cccc(-n2c(SCC(=O)Nc3cc(C)on3)nc3ccccc3c2=O)c1	i	-25%	-1%	i	1%	6%
Cc1cc(NC(=O)Cn2c(=O)n(Cc3ccccc3)c(=O)c3ccccc32)no1	i	4%	12%	7.3µM*	-1%	8%
Cc1ccc(NC(=O)CSC2=C(C#N)C(c3ccco3)C3=C(CCCC3=O)N2)cc1 (stereo not given)	i	4%	?	i	-2%	-1%[9.22 µM]
COc1ccc(-c2nnc(SCC(=O)NCCc3ccccc3)nc2-c2ccc(OC)cc2)cc1	i	nt	nt	?	nt	nt
Cc1cc([N+](=O)[O-])ccc1NC(=O)/C=C/c1cccs1	?	8%	-62%	8.2µM*	3%	-94%
